# Reference: ChEMBL document CHEMBL1961873, “Compounds: GSK PKIS; Assays: Nanosyn kinase panel” (2012)
# Legend:
# [1] = molecular target: T1, Serine/threonine-protein kinase TBK1 (Homo sapiens) (UniProt Q9UHD2); settings: at 1 µM;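 further: values are mean inhibition of TBK1, screened as part of the GSK published kinase inhibitor set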
# T1 sequence (whole entry): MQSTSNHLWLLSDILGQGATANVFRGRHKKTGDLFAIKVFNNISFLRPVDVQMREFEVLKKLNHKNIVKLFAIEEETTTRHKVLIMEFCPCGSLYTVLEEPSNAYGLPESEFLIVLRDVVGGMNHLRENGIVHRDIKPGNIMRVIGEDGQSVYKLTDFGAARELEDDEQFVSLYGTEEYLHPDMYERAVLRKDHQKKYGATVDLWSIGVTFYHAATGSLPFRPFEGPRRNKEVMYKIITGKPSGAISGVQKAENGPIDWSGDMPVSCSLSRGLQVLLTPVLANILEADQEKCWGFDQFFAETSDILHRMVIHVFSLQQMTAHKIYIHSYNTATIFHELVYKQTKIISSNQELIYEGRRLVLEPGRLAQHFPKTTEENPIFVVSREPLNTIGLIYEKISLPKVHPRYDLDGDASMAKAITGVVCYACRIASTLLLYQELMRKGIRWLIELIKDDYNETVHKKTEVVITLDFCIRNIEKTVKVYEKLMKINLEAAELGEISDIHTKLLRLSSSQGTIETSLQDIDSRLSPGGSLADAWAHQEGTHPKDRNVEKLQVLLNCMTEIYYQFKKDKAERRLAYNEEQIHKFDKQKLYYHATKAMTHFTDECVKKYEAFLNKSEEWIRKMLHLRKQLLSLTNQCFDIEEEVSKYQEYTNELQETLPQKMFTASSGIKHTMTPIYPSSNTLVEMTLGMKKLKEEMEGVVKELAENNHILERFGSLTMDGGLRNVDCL
# [2] = molecular target: T2, Testis-specific serine/threonine-protein kinase 1 (Homo sapiens) (UniProt Q9BXA7); settings: at 0.1 µM
# T2 sequence (whole entry): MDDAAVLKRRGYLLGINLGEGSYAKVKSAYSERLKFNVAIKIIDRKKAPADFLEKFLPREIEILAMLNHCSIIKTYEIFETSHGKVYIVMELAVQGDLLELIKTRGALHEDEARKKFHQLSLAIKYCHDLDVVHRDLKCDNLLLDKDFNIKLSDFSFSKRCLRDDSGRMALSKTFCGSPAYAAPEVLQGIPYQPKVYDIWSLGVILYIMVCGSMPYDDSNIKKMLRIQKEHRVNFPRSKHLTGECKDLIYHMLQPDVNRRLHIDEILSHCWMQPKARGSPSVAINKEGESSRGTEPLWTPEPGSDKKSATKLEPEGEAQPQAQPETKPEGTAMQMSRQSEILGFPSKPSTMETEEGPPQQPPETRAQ
# [3] = molecular target: T2, Testis-specific serine/threonine-protein kinase 1 (Homo sapiens); settings: at 1 µM
# [4] = molecular target: T3, Testis-specific serine/threonine-protein kinase 2 (Homo sapiens) (UniProt Q96PF2); settings: at 0.1 µM
# T3 sequence (whole entry): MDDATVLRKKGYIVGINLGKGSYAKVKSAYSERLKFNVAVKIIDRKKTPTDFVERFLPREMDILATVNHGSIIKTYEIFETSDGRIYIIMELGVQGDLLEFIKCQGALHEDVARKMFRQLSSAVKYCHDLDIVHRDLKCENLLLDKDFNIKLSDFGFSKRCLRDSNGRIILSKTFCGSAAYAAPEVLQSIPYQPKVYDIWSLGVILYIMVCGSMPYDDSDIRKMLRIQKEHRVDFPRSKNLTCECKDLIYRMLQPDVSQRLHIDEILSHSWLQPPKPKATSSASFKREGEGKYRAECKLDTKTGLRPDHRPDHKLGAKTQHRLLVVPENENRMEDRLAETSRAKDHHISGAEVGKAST
# [5] = molecular target: T3, Testis-specific serine/threonine-protein kinase 2 (Homo sapiens); settings: at 1 µM
# [6] = molecular target: Casein kinase I isoform alpha (Homo sapiens) (UniProt P48729); settings: at 0.1 µM
# [7] = molecular target: Casein kinase I isoform alpha (Homo sapiens) (UniProt P48729); settings: at 1 µM
# [8] = molecular target: Casein kinase I isoform gamma-1 (Homo sapiens) (UniProt Q9HCP0); settings: at 0.1 µM
# [9] = molecular target: Casein kinase I isoform gamma-1 (Homo sapiens) (UniProt Q9HCP0); settings: at 1 µM
# [10] = molecular target: Casein kinase I isoform gamma-2 (Homo sapiens) (UniProt P78368); settings: at 1 µM
# [11] = molecular target: Casein kinase I isoform gamma-3 (Homo sapiens) (UniProt Q9Y6M4); settings: at 0.1 µM
# [12] = molecular target: Casein kinase I isoform gamma-3 (Homo sapiens) (UniProt Q9Y6M4); settings: at 1 µM
# [13] = molecular target: Cyclin-dependent kinase 1 (Homo sapiens) (UniProt P06493); settings: at 0.1 µM
# [14] = molecular target: Cyclin-dependent kinase 1 (Homo sapiens) (UniProt P06493); settings: at 1 µM
# [15] = molecular target: Cyclin-dependent kinase 2 (Homo sapiens) (UniProt P24941); settings: at 0.1 µM
# [16] = molecular target: Cyclin-dependent kinase 2 (Homo sapiens) (UniProt P24941); settings: at 1 µM
# [17] = molecular target: Cyclin-dependent kinase 2 (Homo sapiens) (UniProt P24941); settings: at 0.1 µM; remark: listed apart in the source
# [18] = molecular target: Cyclin-dependent kinase 2 (Homo sapiens) (UniProt P24941); settings: at 1 µM; remark: listed apart in the source
# [19] = molecular target: CDK3/Cyclin E (Homo sapiens) (UniProt P24864+Q00526); settings: at 0.1 µM;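 further: reported percentages are mean inhibition values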
# [20] = molecular target: Casein kinase I isoform gamma-2 (Homo sapiens) (UniProt P78368); settings: at 0.1 µM
# Sequence of Casein kinase I isoform alpha (Homo sapiens) (P48729 2-337 limits assumed): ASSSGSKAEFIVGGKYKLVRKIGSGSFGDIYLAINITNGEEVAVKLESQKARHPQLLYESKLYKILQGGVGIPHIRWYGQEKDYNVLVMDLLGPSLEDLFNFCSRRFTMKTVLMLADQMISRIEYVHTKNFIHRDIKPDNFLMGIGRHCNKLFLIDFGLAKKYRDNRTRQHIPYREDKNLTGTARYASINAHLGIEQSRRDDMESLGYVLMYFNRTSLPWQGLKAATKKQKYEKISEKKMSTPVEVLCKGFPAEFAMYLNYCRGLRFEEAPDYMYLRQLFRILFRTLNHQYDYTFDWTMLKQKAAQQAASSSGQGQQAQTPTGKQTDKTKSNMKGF
# Sequence of Casein kinase I isoform gamma-1 (Homo sapiens) (Q9HCP0 whole entry, looked up, canonical isoform): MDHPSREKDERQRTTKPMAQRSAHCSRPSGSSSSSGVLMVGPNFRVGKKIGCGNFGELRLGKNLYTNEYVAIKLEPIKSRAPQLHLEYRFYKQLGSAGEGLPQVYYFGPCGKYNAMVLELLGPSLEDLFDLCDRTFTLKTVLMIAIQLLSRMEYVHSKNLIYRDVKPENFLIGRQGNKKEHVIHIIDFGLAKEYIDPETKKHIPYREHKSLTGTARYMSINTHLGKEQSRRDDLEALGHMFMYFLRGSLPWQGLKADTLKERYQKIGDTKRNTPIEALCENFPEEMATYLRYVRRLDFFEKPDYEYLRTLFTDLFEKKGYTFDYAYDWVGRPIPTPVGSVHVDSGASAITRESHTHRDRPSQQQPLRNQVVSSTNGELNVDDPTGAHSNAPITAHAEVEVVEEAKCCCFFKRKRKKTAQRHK
# Sequence of CDK3/Cyclin E (Homo sapiens) (P24864 whole entry, looked up, canonical isoform): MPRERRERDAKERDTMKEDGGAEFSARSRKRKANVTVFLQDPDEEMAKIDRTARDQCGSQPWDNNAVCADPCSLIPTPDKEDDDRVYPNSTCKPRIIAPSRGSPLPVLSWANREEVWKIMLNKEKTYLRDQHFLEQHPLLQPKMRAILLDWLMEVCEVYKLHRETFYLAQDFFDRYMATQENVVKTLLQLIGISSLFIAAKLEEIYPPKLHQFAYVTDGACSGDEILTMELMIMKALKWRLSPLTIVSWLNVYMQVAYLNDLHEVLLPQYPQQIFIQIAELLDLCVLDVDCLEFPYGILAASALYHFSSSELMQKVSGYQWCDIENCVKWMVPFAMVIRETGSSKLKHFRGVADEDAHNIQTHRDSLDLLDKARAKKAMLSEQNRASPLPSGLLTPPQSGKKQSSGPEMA
# Sequence of CDK3/Cyclin E (Homo sapiens) (Q00526 whole entry, looked up, canonical isoform): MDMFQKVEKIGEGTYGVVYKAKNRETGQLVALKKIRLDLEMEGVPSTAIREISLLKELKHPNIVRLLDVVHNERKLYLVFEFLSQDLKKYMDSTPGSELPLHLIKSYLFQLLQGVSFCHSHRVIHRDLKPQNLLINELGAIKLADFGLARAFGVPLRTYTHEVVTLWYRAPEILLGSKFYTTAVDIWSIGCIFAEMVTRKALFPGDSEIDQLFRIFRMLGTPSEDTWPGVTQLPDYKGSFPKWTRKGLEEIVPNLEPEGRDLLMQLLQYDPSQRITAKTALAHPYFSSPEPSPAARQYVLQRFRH
# Sequence of Casein kinase I isoform gamma-3 (Homo sapiens) (Q9Y6M4 whole entry, looked up, canonical isoform): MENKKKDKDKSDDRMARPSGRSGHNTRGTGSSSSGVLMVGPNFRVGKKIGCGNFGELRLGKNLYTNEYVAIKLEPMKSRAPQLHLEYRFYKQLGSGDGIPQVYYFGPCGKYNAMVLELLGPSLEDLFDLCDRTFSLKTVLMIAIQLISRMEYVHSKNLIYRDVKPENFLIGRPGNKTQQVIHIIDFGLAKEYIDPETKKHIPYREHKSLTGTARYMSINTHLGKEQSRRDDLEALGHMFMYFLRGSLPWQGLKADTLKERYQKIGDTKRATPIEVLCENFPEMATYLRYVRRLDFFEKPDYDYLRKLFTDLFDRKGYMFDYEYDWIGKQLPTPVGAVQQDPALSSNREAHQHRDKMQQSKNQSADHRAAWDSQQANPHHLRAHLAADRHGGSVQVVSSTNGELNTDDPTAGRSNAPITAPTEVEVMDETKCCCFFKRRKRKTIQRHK
# Sequence of Casein kinase I isoform gamma-2 (Homo sapiens) (P78368 whole entry, looked up, canonical isoform): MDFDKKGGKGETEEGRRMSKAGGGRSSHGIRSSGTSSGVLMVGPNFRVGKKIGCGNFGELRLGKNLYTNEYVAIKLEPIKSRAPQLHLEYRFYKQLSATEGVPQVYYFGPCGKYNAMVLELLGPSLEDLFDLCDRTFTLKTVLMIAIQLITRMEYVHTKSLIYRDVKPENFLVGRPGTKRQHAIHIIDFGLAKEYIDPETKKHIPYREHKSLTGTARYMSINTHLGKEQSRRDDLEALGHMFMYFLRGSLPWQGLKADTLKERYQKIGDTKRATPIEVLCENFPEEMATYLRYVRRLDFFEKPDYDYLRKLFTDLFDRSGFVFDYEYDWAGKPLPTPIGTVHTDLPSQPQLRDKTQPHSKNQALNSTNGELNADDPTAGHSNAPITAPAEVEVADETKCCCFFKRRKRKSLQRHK
# Sequence of Cyclin-dependent kinase 1 (Homo sapiens) (P06493 whole entry, looked up): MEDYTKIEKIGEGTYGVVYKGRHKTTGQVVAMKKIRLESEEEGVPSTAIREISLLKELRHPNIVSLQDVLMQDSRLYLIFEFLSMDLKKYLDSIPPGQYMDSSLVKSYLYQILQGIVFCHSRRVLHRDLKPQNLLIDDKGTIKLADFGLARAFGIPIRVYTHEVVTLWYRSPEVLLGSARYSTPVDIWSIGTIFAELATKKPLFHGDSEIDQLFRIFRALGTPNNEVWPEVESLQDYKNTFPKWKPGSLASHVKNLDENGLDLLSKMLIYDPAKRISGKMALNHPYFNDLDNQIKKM
compound,measurement,setting,value
COc1cc2ncn(-c3cc(OCc4ccccc4C(F)(F)F)c(C(N)=O)s3)c2cc1OC,inhibition,[1],13.6%
same,inhibition,[2],2.93%
same,inhibition,[3],6.32%
same,inhibition,[4],2.18%
same,inhibition,[5],2.55%
same,inhibition,[6],1.38%
same,inhibition,[7],3.61%
same,inhibition,[8],0.9%
same,inhibition,[9],2.06%
same,inhibition,[10],1.15%
same,inhibition,[11],-0.01%
same,inhibition,[12],1.63%
same,inhibition,[13],-4.16%
same,inhibition,[14],-1.4%
same,inhibition,[15],-2.45%
same,inhibition,[16],1.5%
same,inhibition,[17],0.41%
same,inhibition,[18],4.83%
same,inhibition,[19],-1.21%
CCn1c(-c2nonc2N)nc2c(N3CCCC3)nccc21,inhibition,[1],2.54%
same,inhibition,[2],0.01%
same,inhibition,[3],-0.07%
same,inhibition,[4],-0.87%
same,inhibition,[5],0.44%
same,inhibition,[6],-0.35%
same,inhibition,[7],0.23%
same,inhibition,[8],-0.72%
same,inhibition,[9],-0.83%
same,inhibition,[20],-0.88%
same,inhibition,[10],-0.7%
same,inhibition,[11],-0.94%
same,inhibition,[12],-0.62%
same,inhibition,[13],0.79%
same,inhibition,[14],2.89%
same,inhibition,[15],1%
same,inhibition,[17],0.81%
same,inhibition,[18],5.24%
same,inhibition,[19],0.91%
Nc1nc(-c2ccc3c(c2)C(=Cc2cc(Br)c(O)c(Br)c2)C(=O)N3)cs1,inhibition,[1],0.36%
same,inhibition,[2],-0.52%
same,inhibition,[3],-0.1%
same,inhibition,[4],-1.49%
same,inhibition,[5],0.36%
same,inhibition,[6],-0.89%
same,inhibition,[7],-1.31%
same,inhibition,[8],-1.34%
same,inhibition,[9],-1.14%
same,inhibition,[20],-1.3%
same,inhibition,[10],-0.74%
same,inhibition,[11],-2.56%
same,inhibition,[12],0.95%
same,inhibition,[13],0.71%
same,inhibition,[15],1.38%
same,inhibition,[16],-0.83%
same,inhibition,[17],-0.42%
same,inhibition,[18],2.91%
same,inhibition,[19],0.55%
COc1cc(C=NNc2ncnc3c2cnn3-c2ccccc2)ccc1O,inhibition,[1],21.5%
same,inhibition,[2],5.71%
same,inhibition,[3],1.92%
same,inhibition,[4],1.3%
same,inhibition,[5],-1.3%
same,inhibition,[6],4.04%
same,inhibition,[7],6.98%
same,inhibition,[8],1.27%
same,inhibition,[9],3.26%
same,inhibition,[20],2.04%
same,inhibition,[10],18.1%
same,inhibition,[11],1.55%
same,inhibition,[12],5.99%
same,inhibition,[13],6.11%
same,inhibition,[14],35.8%
same,inhibition,[15],6.03%
same,inhibition,[16],42.1%
same,inhibition,[17],2.88%
same,inhibition,[18],13.7%
same,inhibition,[19],2.09%
COc1cccc(-n2ncc3c(N/N=C/c4cccc(F)c4)ncnc32)c1,inhibition,[1],5.66%
same,inhibition,[2],2.14%
same,inhibition,[3],2.06%
same,inhibition,[4],0.63%
same,inhibition,[5],0.82%
same,inhibition,[6],2.35%
same,inhibition,[7],2.18%
same,inhibition,[8],-1.45%
same,inhibition,[9],-0.75%
same,inhibition,[20],-1.9%
same,inhibition,[10],-0.18%
same,inhibition,[11],-1.77%
same,inhibition,[12],0.64%
same,inhibition,[13],1.44%
same,inhibition,[14],33%
same,inhibition,[15],3.77%
same,inhibition,[16],39.1%
same,inhibition,[17],0.9%
same,inhibition,[18],13%
same,inhibition,[19],4%
CS(=O)(=O)CCNCc1ccc(-c2ccc3ncnc(Nc4ccc(OCc5cccc(F)c5)c(C(F)(F)F)c4)c3c2)o1,inhibition,[1],4.04%
same,inhibition,[2],4.81%
same,inhibition,[3],5.61%
same,inhibition,[4],2.88%
same,inhibition,[5],3.87%
same,inhibition,[6],1.94%
same,inhibition,[7],2.33%
same,inhibition,[8],3.11%
same,inhibition,[9],4.58%
same,inhibition,[20],2.69%
same,inhibition,[10],3.77%
same,inhibition,[11],2.34%
same,inhibition,[12],1.71%
same,inhibition,[13],-0.13%
same,inhibition,[14],2%
same,inhibition,[15],5.89%
same,inhibition,[16],-0.79%
same,inhibition,[17],1.93%
same,inhibition,[18],3.21%
same,inhibition,[19],2.34%
COc1cc2ncn(-c3cc(OCc4ccccc4Cl)c(C(N)=O)s3)c2cc1OC,inhibition,[1],28.7%
same,inhibition,[2],1.82%
same,inhibition,[3],4.67%
same,inhibition,[4],0.7%
same,inhibition,[5],1.63%
same,inhibition,[6],1.79%
same,inhibition,[7],0.67%
same,inhibition,[8],0.19%
same,inhibition,[9],1.8%
same,inhibition,[20],-0.04%
same,inhibition,[10],1.68%
same,inhibition,[11],1.38%
same,inhibition,[12],2.71%
same,inhibition,[13],1.92%
same,inhibition,[14],6.22%
same,inhibition,[15],1.7%
same,inhibition,[16],6.39%
same,inhibition,[17],2.24%
same,inhibition,[18],5.06%
same,inhibition,[19],3.11%
